From PubChem BioAssay AID1220 (Sanford-Burnham Center for Chemical Genomics, 2008)
Hit rate of the full screen: of about 190,000 compounds, about 1,300 (0.68%) were called active. The entries come from a sample that favours actives as a whole. A number with no mark means an inactive call. Cut-off read from the data, not from the text of the source: active = inhibition above about 50%; inactive = the rest.

These compounds were tested against Mannose-6-phosphate isomerase (Homo sapiens) (UniProt P34949) (assay: MPI inhibition at elevated mannose 6-phosphate – biochemical, fluorescence intensity, high mannose 6-phosphate, primary screen (AID 1220)). Details: recombinant PMI enzyme, coupled fluorescence intensity; at 20 µM; hits give high values.
Sequence of Mannose-6-phosphate isomerase (Homo sapiens) (P34949 whole entry, looked up): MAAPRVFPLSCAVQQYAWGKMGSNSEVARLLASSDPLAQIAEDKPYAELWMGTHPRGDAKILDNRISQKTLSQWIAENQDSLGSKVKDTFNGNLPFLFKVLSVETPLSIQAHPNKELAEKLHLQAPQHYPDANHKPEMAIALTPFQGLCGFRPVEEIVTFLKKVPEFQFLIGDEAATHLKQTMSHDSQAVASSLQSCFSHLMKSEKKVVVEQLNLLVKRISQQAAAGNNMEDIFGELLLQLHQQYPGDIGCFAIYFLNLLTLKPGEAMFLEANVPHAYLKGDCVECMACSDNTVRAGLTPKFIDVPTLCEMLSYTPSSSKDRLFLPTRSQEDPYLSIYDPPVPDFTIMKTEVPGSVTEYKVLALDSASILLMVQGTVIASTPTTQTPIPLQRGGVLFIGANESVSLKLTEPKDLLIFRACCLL
`CCn1c(CN2CCN(C(=O)c3ccco3)CC2)nc2c1c(=O)n(C)c(=O)n2C` was tested, and the inhibition was -1%.
In the case of `NC(=O)C1=C[C@H](c2csc3ccccc23)C[C@H](OCCCCO)O1`, the inhibition is reported as 63.4% (active).
`Cc1cc(S(=O)(=O)N(Cc2ccc(C(C)C)cc2)CC2CCCO2)ccc1-n1cnnn1` (stereo not drawn) was tested, and the inhibition was -1%.
`FC(F)(F)c1cccc(NC(=S)NC(c2ccccc2)c2ccccc2)c1` gave an inhibition of -5.4%.
In the case of `Cc1ccc(C2C(C#N)=C(N)N(c3cccnc3)C3=C2C(=O)CCC3)s1` (stereo not drawn), the inhibition is reported as 56.7% (active).
With `CC1(C)CC(=O)C2=C(C1)Nc1cc(C(=O)c3ccccc3)ccc1NC2c1ccccn1` (stereo not drawn) the inhibition was -4.3%.
In the case of `Nc1ccc2cn[nH]c2c1`, the inhibition is reported as 53.1% (active).
`Nc1ccc2[nH]ncc2c1` gave an inhibition of 48.1%.
In the case of `CCc1ccc2c(c1)CCCN2C(=O)c1ccccc1C(=O)O`, the inhibition is reported as -10%.
Compound `COc1ccccc1CC(=O)Nc1ccc(O)cc1C(=O)O` has an inhibition of 2.5%.
`O=C(O)C1=C[C@H](c2csc3ccccc23)C[C@H](OCCCCO)O1` showed an inhibition of -1.5%.
With `COc1ccc2c(c1)CCC1C2=NN(/C(C)=C\C(C)=O)C1c1ccc(F)cc1` (stereo not drawn) the inhibition was 54.4% (active).
`COC(=O)c1sccc1NC(=S)Nc1cc(OC)ccc1OC` was tested, and the inhibition was 41.2%.
Compound `O=C(C1=C[C@@H](c2coc3ccccc3c2=O)C[C@@H](OCc2ccc(CO)cc2)O1)N1CCOCC1` has an inhibition of -6.8%.
`OCCCNC(=S)Nc1ccc2nc(-c3ccccn3)c(-c3ccccn3)nc2c1` was tested, and the inhibition was 14.4%.
`O=C(COc1ccc2ccccc2c1)Nc1ccc2c3c(cccc13)CC2` was tested, and the inhibition was -1.8%.
`CCOc1ccc(NC(=O)C2CC(C)=C(C)CC2C(=O)O)cc1` (stereo not drawn) gave an inhibition of 0.7%.
For `Cc1cc(C)nc(NS(=O)(=O)c2ccc(NC(=O)C3COc4ccccc4O3)cc2)n1` (stereo not drawn), the inhibition was 54.1% (active).
For `O=c1/c(=C/c2ccc(CNS(=O)(=O)c3ccccc3)o2)sc2n1CCN=2`, the inhibition was 13.7%.
Work on `C#CCNC(=O)C1=C[C@H](c2ccc(Br)cc2)C[C@H](OCCCCO)O1` yielded an inhibition of 37.7%.
`Cc1ccc(OCC(=O)c2cc(C)n(C)c2C)c([N+](=O)[O-])n1` showed an inhibition of 42.3%.
`CCOC(=O)c1c(C)[nH]c2ccc(O)cc12` gave an inhibition of 6%.
In the case of `Cc1ccc2cccc(OC(=O)/C=C\c3ccccc3)c2n1`, the inhibition is reported as 60.1% (active).
For `CCOC(=O)N1CCC(NC(=O)c2ccc3c(c2)N(C)CCS3)CC1`, the inhibition was 55.2% (active).
For `CCC(=O)Nc1c(C#N)c2nc3ccccc3nc2n1C1CCCCC1`, the inhibition was 17.4%.
For `COc1ccc(/C=N\NC(=O)c2cccc(Br)c2)c(OC)c1`, the inhibition was 3%.
In the case of `O=C(Nc1nc(-c2cccs2)cs1)c1ccco1`, the inhibition is reported as 12.4%.
For `COc1cc(CN2CCN(Cc3ccc(C)cc3)C(CCO)C2)cc(OC)c1O` (stereo not drawn), the inhibition was 61.9% (active).
In the case of `CC[n+]1c(/C=C/N(C)c2ccccc2)oc2ccc(Cl)cc21`, the inhibition is reported as 51.8% (active).
With `CC1(C)CC(=O)C(/C=N/c2ncccc2C(=O)O)=C(O)C1` the inhibition was -18.7%.
`COc1cc(C2C(C(C)=O)=C(O)C(=O)N2CCc2c[nH]c3ccccc23)ccc1O` (stereo not drawn) was tested, and the inhibition was 21.6%.
Compound `Cc1ccc(N=Cc2ccc(N(C)C)cc2)cc1C` has an inhibition of 10%.
With `CCOP(=O)(OCC)C(Nc1ccccn1)c1ccccc1` (stereo not drawn) the inhibition was -3.9%.
Work on `O=C(/C=C/c1ccc(Br)o1)NCCCN1CCOCC1` yielded an inhibition of -2.7%.
`NC1CCCCC1N=Cc1c(O)n(CCc2ccc(F)cc2)c(=O)[nH]c1=O` (stereo not drawn) was tested, and the inhibition was 2.4%.
For `COc1ccc(OC)c(C2CC(=O)N3CN(c4ccccc4)CSC3=C2C#N)c1` (stereo not drawn), the inhibition was -38.7%.
Work on `Cc1ccc(C)c(N=Cc2ccc(-c3ccc([N+](=O)[O-])cc3)o2)c1` yielded an inhibition of 10.6%.
Work on `CN(CC(=O)Nc1ccc(F)cc1)c1ccc(S(=O)(=O)N2CCCC2)cn1` yielded an inhibition of 1.4%.
`Cc1cccc(NC(=S)NCCc2ccccc2)n1` was tested, and the inhibition was 6.5%.
With `Clc1cccc(-c2ccc(C=Nc3ccc(N4CCOCC4)cc3)o2)c1Cl` the inhibition was 63.9% (active).
With `O=C(Nc1cccc2nsnc12)c1ccc(-c2cccc(Cl)c2)o1` the inhibition was 50.2% (active).
`CCOC(=O)Cc1c(C)c2c(O)cc(O)cc2oc1=O` gave an inhibition of 33.5%.
Compound `Cc1cc(C)n(-c2ccc(C(=O)O)cc2)n1` has an inhibition of 30.6%.
With `CC1(C)C(=O)NCCN1C(=O)CCCC(=O)O` the inhibition was 2.6%.
With `COc1cc(C2CC(=O)NC3=C2C(=O)CC(C)(C)C3)cc(OC)c1O` (stereo not drawn) the inhibition was 54.4% (active).
`C=C1C(=O)[C@@]23[C@H](O)C[C@@H]4C(C)(C)CC[C@H](O)[C@]4(C)[C@@H]2C[C@H](O)[C@@H]1[C@H]3O` was tested, and the inhibition was 52.3% (active).
In the case of `CCOC(=O)c1sc(NC(=O)c2ccccc2F)c(C(N)=O)c1C`, the inhibition is reported as 56.6% (active).
`COc1cc(C(=O)NCCSc2ccc(Br)cc2)cc(OC)c1OC` gave an inhibition of 5.3%.
For `COc1ccc(NC(=O)CSc2cc(C)ccc2C)cn1`, the inhibition was 10.5%.
`COC(=O)c1ccccc1NC(=O)c1ccc(-c2cccc(Cl)c2)o1` showed an inhibition of 6.9%.
`CCN1CCc2c(C#N)c(NCc3ccccc3)nc(N(CC)CC)c2C1` was tested, and the inhibition was 0.8%.
With `S=C(NCCc1ccccc1)Nc1cccc2cnccc12` the inhibition was 57.3% (active).
With `CC1N(C)c2cccc3cccc(c23)N1C` the inhibition was 62.9% (active).
Compound `COc1ccccc1CNC(=O)C1CCC(CNc2c(N3CCOCC3)c(=O)c2=O)CC1` (stereo not drawn) has an inhibition of 16.7%.
In the case of `CN1CCc2c(sc3c2C(=O)NC(c2ccccc2)N3)C1` (stereo not drawn), the inhibition is reported as 33%.
`COC(=O)C1C(c2ccc(N(C)C)cc2)C(C(=O)OC)S(=O)(=O)CS1(=O)=O` (stereo not drawn) showed an inhibition of 15%.
With `CCOC(=O)CSc1nc2c(c(=O)[nH]c(=O)n2C)n1CCCc1ccccc1` the inhibition was 2.2%.
For `Nc1cc2c(cc1[N+](=O)[O-])OCCOCCOCCO2`, the inhibition was 19.7%.
With `CCOC(=O)c1nn(-c2ccc(C)cc2)c(=O)c2c(N)scc12` the inhibition was 61.7% (active).
`CN1CCc2ccccc2C1C1CCNCC1` (stereo not drawn) gave an inhibition of 8.3%.
With `CC1(O)C(=O)c2ccccc2N(c2ccccc2)C1=O` (stereo not drawn) the inhibition was -4.8%.
Work on `COc1ccc(N/C=C\C(=O)c2ccc(C)cc2)cc1OC` yielded an inhibition of 18.6%.
With `Cc1ccc(Cl)cc1NC(=O)C[n+]1ccc(Cc2ccc([N+](=O)[O-])cc2)cc1` the inhibition was 55.3% (active).
`CCCC(=O)Nc1cc(Cl)ccc1C` showed an inhibition of -0.2%.
In the case of `Cc1ccc(C)c(OCC(=O)N/N=C/c2ccsc2)c1`, the inhibition is reported as 3%.
`Cc1cccc(-n2[nH]c3c4c(ccc3c2=O)C(=O)c2ccccc2C4=O)c1` gave an inhibition of 26.4%.
With `O=C(NCc1ccc2c(c1)OCO2)Nc1ccc2nsnc2c1` the inhibition was 26.7%.
Work on `CCOC(=O)c1cnn(-c2ccccc2)c1NC(=O)CCl` yielded an inhibition of -1.3%.
For `Cc1nnc(C)c2c(C)n(C(c3ccccc3)c3ccccc3)c(C)c12`, the inhibition was 8%.
Work on `CC(=O)c1cccc(N/C=C\C(=O)c2ccc(C)cc2)c1` yielded an inhibition of 1.9%.
`COc1ccc(C(C#N)N2CCC(c3ccccc3)=N2)cc1OC` (stereo not drawn) gave an inhibition of -5.6%.
`O=C(Nc1ccccc1)C1=C[C@@H](c2coc3ccccc3c2=O)C[C@@H](OCCCCO)O1` was tested, and the inhibition was 10.1%.
Compound `O=C(COc1ccc([N+](=O)[O-])cc1)NCc1ccncc1` has an inhibition of -2.2%.
With `Cc1cc(C(=O)Nc2sc3c(c2C#N)CCC(C)C3)cs1` (stereo not drawn) the inhibition was -2.5%.
For `O=C(Cc1csc(N2CCOCC2)n1)N/N=C/c1ccc(Cl)cc1Cl`, the inhibition was 4.5%.
Work on `O=C(Nc1ccc2oc(-c3ccc(F)cc3)nc2c1)c1ccccc1F` yielded an inhibition of 1%.
`COc1cc(C2C(C#N)=C(C)NC(C)=C2C#N)cc(OC)c1OC` was tested, and the inhibition was 2%.
`Nc1nc(SCC(=O)NCc2ccccc2)[nH]c(=O)c1NC(=O)c1ccccc1F` was tested, and the inhibition was 9.7%.
In the case of `O=C(CN1CCOc2ccccc21)N1CCCC1`, the inhibition is reported as 3.6%.
Work on `O=C(O)C1=C[C@H](c2ccc(Br)cc2)C[C@H](OCCCCO)O1` yielded an inhibition of -7.2%.
With `Clc1ccccc1OCc1nnc(-c2ccccc2Br)o1` the inhibition was 5.6%.
`CC1Cc2ccccc2N1c1ncnc2c1nnn2Cc1ccccc1Cl` (stereo not drawn) gave an inhibition of -1.3%.
Work on `CCOC(=O)C1=C(C)NC(C)=C(C(=O)OCC)C1C(=O)OCC(=O)c1ccc2c(c1)OCCO2` yielded an inhibition of 14.5%.
For `Cc1cccc(/C=N/NC(=O)CNc2cccc3ccccc23)n1`, the inhibition was 61.8% (active).
`O=C(CN1C(=O)c2cccc3cccc(c23)C1=O)N1CCN(c2ccccn2)CC1` showed an inhibition of -1.5%.
With `COc1cc(C2/C(=C(\O)c3ccc4c(c3)CC(C)O4)C(=O)C(=O)N2CCCn2ccnc2)ccc1O` (stereo not drawn) the inhibition was 54.7% (active).
Work on `O=C(NC(c1ccc(Cl)cc1)c1cc(Cl)c2cccnc2c1O)c1cccnc1` (stereo not drawn) yielded an inhibition of 2.3%.
Compound `CCOc1ccccc1NC(=O)CN(c1ccc(OC)cc1OC)S(=O)(=O)c1ccccc1[N+](=O)[O-]` has an inhibition of -0.9%.
For `CCOC(=O)c1nn(-c2ccccc2)c(C(=O)OCC)c1N`, the inhibition was 10.9%.
Compound `CCS(=O)c1ccccc1C(=O)O` (stereo not drawn) has an inhibition of 9.5%.
`Cn1c(Cc2ccccc2)nnc1SCC(=O)N1CCOCC1` gave an inhibition of -5.3%.
`N#Cc1cc(Cl)c(N2CCOCC2)cc1C#N` showed an inhibition of -7.2%.
For `COc1cc(/C=N/N2CCOCC2)ccc1OCc1ccccc1`, the inhibition was -7.2%.
`C=CCC1(O)C(=O)N2C(=C1C(=O)N1CCOCC1)c1ccccc1CC2(C)C` (stereo not drawn) showed an inhibition of -1.7%.
In the case of `O=C1NC(=S)S/C1=C\c1ccc(SCc2ccco2)o1`, the inhibition is reported as 7.7%.
For `CC(CCc1ccccc1)NC(=O)C(=O)N1CCOCC1` (stereo not drawn), the inhibition was 0.1%.
`Cc1cccc(NC2=C(NC(=O)c3ccccc3)C(=O)c3ccccc3C2=O)c1` gave an inhibition of 6.2%.
`CN(C)/N=C/c1cc([N+](=O)[O-])ccc1O` was tested, and the inhibition was 9.8%.
